Giardia FBPA inh: qHTS Assay for Inhibitors of Fructose-1,6-bisphosphate Aldolase from Giardia Lamblia; purified Giardia FBPA; Potency, µM (doses to about 59.6 µM), usual class: inhibitors; 290,000 compounds, 0.71% hits; also: nearly all actives have a fitted effect of over 55% in size
Target sequence (A8B2U2 whole entry, looked up): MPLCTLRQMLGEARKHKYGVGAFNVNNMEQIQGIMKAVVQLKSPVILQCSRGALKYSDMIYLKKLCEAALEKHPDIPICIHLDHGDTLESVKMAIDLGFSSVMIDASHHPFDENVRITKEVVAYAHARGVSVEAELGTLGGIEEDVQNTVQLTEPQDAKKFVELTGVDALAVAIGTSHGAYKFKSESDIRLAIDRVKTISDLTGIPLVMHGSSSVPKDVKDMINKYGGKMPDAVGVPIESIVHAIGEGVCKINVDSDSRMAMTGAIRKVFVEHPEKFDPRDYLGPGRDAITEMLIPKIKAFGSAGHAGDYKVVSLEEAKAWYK
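Giardia FBPA (40 nM reagent) was preincubated 10 min at RT with compound (up to 57.5 uM final), then substrate plus GAPDH/TPI/NAD/arsenate coupling system with diaphorase/resazurin was added; resorufin fluorescence (525/598 nm) was read after 20 min.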
TbPYK inhibitor: qHTS of Trypanosoma Brucei Inhibitors. TbPYK enzyme, Kinase-Glo Plus ATP luminescence, 45 min. Potency, µM (highest dose often 76.8 µM), hits mostly inhibitors. 410,000 compounds, 0.12% hits; also: nearly all actives have a fitted effect of over 50% in size
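Luminescent Kinase-Glo Plus end-point after 45 min room-temperature reaction of T. brucei pyruvate kinase started with 130 uM ADP (final). Buffer TEA 50 mM pH 7.2 with KCl, MgCl2, BSA, Tween-20; titration-based qHTS with fitted concentration-effect curves.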
Shiga toxin inh: A qHTS for Small Molecule Inhibitors of Shiga Toxin. inhibition, % at 38.7 µM. Vero cells, Shiga toxin protein synthesis inhibition reporter. 290,000 compounds, 9.2% hits; in the data active = inhibition mostly above about 28%, no sharp cut-off; inactive = mostly below about 43%
LmPK inh: qHTS Assay for Inhibitors of Leishmania Mexicana Pyruvate Kinase (LmPK) | 290,000 compounds, 0.37% hits | purified LmPK, Kinase-Glo ATP luminescence, 1 h | Potency, µM (highest dose often 57.5 µM), actives largely listed as inhibitors
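Screened at intermediate enzyme activity to detect both inhibitors and activators: LmPK at 0.1 nM, with a 0.5 nM enzyme column as activation reference. PEP 0.5 mM, ADP 0.1 mM; ATP detected by luminescence after 1 h.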
CHX counter: Cycloheximide Counterscreen for Small Molecule Inhibitors of Shiga Toxin | cell reporter, cycloheximide protein synthesis inhibition counterscreen | 300,000 compounds, 12% hits | max response, %; in the data active = max response mostly above about 13%, no sharp cut-off; inactive = mostly below about 14%; also: read at 38.3 µM for the half of the compounds with a filed dose
Sm TGR inh: qHTS Assay for the Inhibitors of Schistosoma Mansoni Peroxiredoxins; Schistosoma mansoni thioredoxin glutathione reductase (TGR), Q962Y6; Potency, µM (top dose mostly 114 µM), most hits filed as inhibitors; AID 485364, 2010; 360,000 compounds, 3% hits; purified TGR, DTNB reduction, TNB absorbance 405 nm; also: nearly all actives have a fitted effect of over 60% in size
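First, TGR (20 nM dispensed) and NADPH were mixed with compound. Second, a 15 min room-temperature incubation followed. Third, further NADPH and then DTNB were added to start the reaction. Finally, TNB absorbance was monitored kinetically.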
A number is an active result; – = inactive; ? = inconclusive; · = no result given; + = active, no number; [ ] = remark or other dose. Shown is part of a subset that was picked to be rich in hits. Unless noted, calls follow the shape of the dose curve; as a rule, active = well fitted curve in the direction sought with a large enough effect; inconclusive = small, poorly fitted or top-dose-only effect, or another doubt; inactive = no such curve, though single readings can be large; an effect the other way counts as inactive or inconclusive.

SMILES	Giardia FBPA inh	TbPYK inhibitor	Shiga toxin inh	LmPK inh	CHX counter	Sm TGR inh
O=C(NCCc1csc(-c2ccccc2)n1)c1ccc(Br)o1	–	–	–	–	–	–
COc1cc(C(=O)ON=C2C3CC4CC(C3)CC2C4)cc(OC)c1OC	–	–	–	–	–	–
CCCN(CC(=O)Nc1ccccc1C)C(=O)COC(=O)CSc1ccc([N+](=O)[O-])cc1	·	–	·	·	·	–
Cc1nc(NC(=O)c2ccc(Cl)cc2)sc1-c1csc(Nc2cccc(F)c2)n1	–	·	–	–	23.8	–
CC(=O)OCC1OC(Oc2cc(OC(C)=O)c3c(=O)cc(-c4ccc(OC(C)=O)c(OC(C)=O)c4)oc3c2)C(OC(C)=O)C(OC(C)=O)C1OC(C)=O (centres undefined)	–	·	·	·	·	·
CCc1ccccc1NC(=O)CN1C(=O)COc2ccc(S(=O)(=O)Nc3ccccc3)cc21	·	–	·	·	·	–
CCc1ccc2nc(SCC(=O)NCC3CCCO3)c(C#N)cc2c1 (centres undefined)	–	–	–	–	–	–
Nc1ncnc2c1nc(Br)n2[C@@H]1O[C@H]2COP(=O)(O)O[C@@H]2[C@@H]1O	–	·	–	·	–	·
O=C(N/N=C/c1ccc([N+](=O)[O-])cc1)c1[nH]ncc1Br	–	–	82	?	47	–
Cc1ccc(C(=O)CSc2nnc3ccccn23)c(C)c1	–	–	–	–	26.9	·
CCOC(=O)c1c(C)n(C(=O)c2ccco2)c(=O)n1C(=O)c1ccco1	–	–	–	–	–	35µM
O=C(NC1CCCCCC1)c1cccc(COCC(F)(F)F)c1	–	–	+	–	22	–
c1ccc(CN2CN=C(Nc3nc4ccccc4s3)NC2)cc1	–	–	–	–	–	–
Cc1ccc(COC(=O)c2nn(-c3ccccc3)nc2N)cc1	–	–	–	–	18	–
COc1ccc(Cl)cc1NC(=O)CCn1nc(C)cc1C	·	–	·	·	·	–
COc1ccc(-c2cc(C(=O)N3CCCc4ccccc43)no2)cc1	–	–	94	–	44	–
CC(C)c1ccc(/C=C/C(=O)N2CCCCCC2)cc1	–	–	–	–	21	–
CC(C)OCCCN1CN(S(=O)(=O)c2ccc(Cl)cc2)c2nc3ccccc3nc21	–	–	–	–	18	–
Oc1ccccc1-c1cc(-c2ccco2)[nH]n1	–	–	134	–	47	?
CCCCN(CCCC)CCNC(=O)Cn1nc(CC)n2c(cc3sc(C)cc32)c1=O	·	–	·	·	·	–
O=C(N/N=C/c1ccc(-c2ccccc2[N+](=O)[O-])o1)c1cccnc1	?	–	–	–	16.1	?
O=C(c1nnsc1S(=O)c1ccc(Cl)cc1)N1CCOCC1 (centres undefined)	–	–	–	–	59.8	2.51µM
O=c1cc(-c2ccc([N+](=O)[O-])cc2)nc2cc(-c3ccc(Cl)cc3)[nH]n12	–	·	–	–	–	–
O=C(Nc1ccc2nn(-c3ccccc3)nc2c1)c1ccco1	–	–	72	–	47	–
COc1ccc(N2C(=O)[C@@H]3[C@H](C2=O)[C@H]2c4ccccc4C=CN2[C@@H]3C(C)=O)cc1	?	–	–	–	–	40µM
SMILES	Giardia FBPA inh	TbPYK inhibitor	Shiga toxin inh	LmPK inh	CHX counter	Sm TGR inh
CCNC(=O)COc1ccc2ccccc2c1	–	–	58	–	71	–
C(=C\c1nnc(-c2cccs2)o1)/c1ccccc1	·	–	71.2	–	62.6	–
CN(CC(=O)NCc1ccccc1Cl)CC(=O)Nc1ccccc1Br	·	–	·	·	·	–
COc1ccccc1/C=C/C=N/NC(=O)c1ccc(=O)n(C)c1	–	–	–	–	–	–
CC1CCC(NC(=O)CCS(=O)(=O)c2ccc3c(c2)NC(=O)CS3)CC1 (centres undefined)	·	–	–	–	–	–
O=C(CN1CCCCCC1)N/N=C/c1ccc2ccccc2c1	?	–	74.4	–	43.3	–
COc1ccccc1-c1noc(-c2ccc(N3CCOCC3)c([N+](=O)[O-])c2)n1	·	–	·	·	·	–
Cc1cc(Nc2cccc(F)c2)nc(-c2ccccc2O)n1	–	–	–	–	–	–
O=C(NCC(c1cccs1)S(=O)(=O)c1cccs1)c1ccc(Cl)cc1 (centres undefined)	·	–	·	·	·	25.1µM
COc1ccc(CCNC(=O)/C=C/c2ccco2)cc1OC	–	?	–	–	–	11µM
O=C1c2ccccc2C(=O)C1c1ccc(O)cc1	–	–	70	–	28	–
NC(=O)C1CCN(C(=O)c2cc(-c3ccc(Cl)cc3)nc3ccccc23)CC1	·	–	·	·	·	·
O=[N+]([O-])c1ccc(O)c(/C=N/Nc2nc3ccccc3[nH]2)c1	–	–	–	–	19	–
O=C(Nc1nc2ccccc2s1)c1c(F)cccc1Cl	–	–	90.6	–	37.6	–
COC(=O)[C@]1(C)N[C@H](c2ccc(SC3CCCCC3)c(OC)c2)[C@@H]2C(=O)N(C)C(=O)[C@@H]21	·	–	·	·	·	–
COc1ccccc1/C=C/CN1CCCC(CO)(Cc2cccc(Cl)c2)C1 (centres undefined)	–	–	47	–	–	–
COc1ccc(C(=O)Nn2cnc3scc(-c4cccs4)c3c2=O)c(O)c1	–	–	116	–	31	–
CCc1cc2c(cc3c(=O)n(CC(=O)NC(C)C)nc(CC)n32)s1	·	–	·	·	·	–
Fc1ccc(-n2c(-c3ccco3)n[nH]c2=S)cc1	–	8.9µM	–	?	–	–
Cc1ccc(C(=O)CCC(=O)Nc2ccccc2F)cc1	–	–	–	–	33	–
Cc1csc(NC(=O)/C=C/c2ccco2)n1	–	–	35	–	25	50µM
O=C(O)c1cccc(Cn2c(Cl)c(/C=N/NC(=O)c3ccccc3Cl)sc2=O)c1	–	–	–	–	–	–
Cc1ccc2oc(-c3ccc(C)c(NC(=O)/C=C/c4ccco4)c3)nc2c1	·	–	·	·	·	?
COc1ccc(C(C)=O)cc1CSc1nc2ccccc2o1	–	–	–	–	–	–
COc1ccc(Br)cc1C1C2C=CCCC2(C)C(=O)N1Cc1ccccc1 (centres undefined)	–	·	–	·	–	·
C=CCNC(=S)Nc1ccc(OC(=O)Nc2ccc(Cl)c(Cl)c2)cc1	?	–	–	–	–	35.5µM
Cc1ccccc1Cc1c(C)nc2nc(SCC(=O)NC(C)c3ccccc3)nn2c1C (centres undefined)	·	–	·	·	·	–
COc1cc(CNc2ccc3[nH]c(=O)[nH]c3c2)cc(Cl)c1OCC(=O)NC(C)(C)C	10µM	–	–	–	–	?

Screening results (PubChem BioAssay)
